High-throughput results: PubChem, The Scripps Research Institute Molecular Screening Center
Shown are actives, neighbours in structure and some others; about 1.2% of the full set was active somewhere.
GALR2 antag: antagonists of human galanin receptor 2 (GALR2) | GALR2-expressing cells, antagonist mode | inhibition, % at 4 µM | hit rate 0.39% among 140,000 | AID 828; in the data active = inhibition above about 27%;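 note: cells stimulated with galanin 1-16 at roughly its EC80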
Target sequence (O43603 whole entry, looked up): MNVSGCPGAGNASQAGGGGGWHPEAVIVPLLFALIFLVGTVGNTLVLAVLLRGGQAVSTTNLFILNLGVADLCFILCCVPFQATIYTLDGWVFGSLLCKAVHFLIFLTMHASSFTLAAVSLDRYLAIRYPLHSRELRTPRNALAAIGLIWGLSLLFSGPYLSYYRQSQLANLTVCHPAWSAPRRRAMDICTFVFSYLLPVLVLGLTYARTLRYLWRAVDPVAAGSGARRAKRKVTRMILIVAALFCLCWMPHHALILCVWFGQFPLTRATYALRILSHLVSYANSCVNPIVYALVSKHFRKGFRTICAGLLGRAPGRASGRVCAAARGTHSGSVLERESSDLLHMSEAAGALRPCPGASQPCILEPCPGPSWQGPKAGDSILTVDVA
GALR2 agonist: activates the human galanin receptor 2; O43603; GALR2-expressing cells, agonist activation read-out; activation, % (concentration not given with the values); hit rate 0.48% among 140,000; AID 803; in the data active = activation above about 5%, passing the limit was not always enough
S1P2 ag: agonists of human S1P2 receptor. hit rate 0.46% among 97,000. O95136. activation, % at 4.5 µM. S1P2-expressing cell line, agonist reporter read-out; in the data active = activation above about 16%
S1P2 antag: antagonists of human S1P2 receptor; O95136; cell-based S1P2 antagonist assay, inhibition at 5 uM; inhibition, % at 5 µM; hit rate 0.21% among 97,000; in the data active = inhibition above about 45%;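 note: CRE beta-lactamase reporter cells expressing human S1P2 stimulated with S1P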
Numbers stand for hits; i = inactive; nt = not tested or not shown.

SMILES	GALR2 antag	GALR2 agonist	S1P2 ag	S1P2 antag
CCCCOC(=O)N/N=C/C=C/c1ccccc1	i	i	nt	nt
CCc1ccc2nc(Nc3nc(COC)cc(=O)[nH]3)nc(C)c2c1	i	i	19.3	i
CCc1nc(SCc2cccnc2)c2c(=O)n(C)c(=O)n(C)c2n1	i	i	17.1	i
COc1ccc2cc(/C=N/NC(=O)CN(c3ccccc3)S(=O)(=O)c3ccccc3)c(Cl)nc2c1	i	6.5	nt	nt
C=C(C)CNC(=S)N/N=C1\CCCCc2ccccc21	i	6.1	nt	nt
CCCCNc1cc(C)nc(NCc2ccccc2)n1	i	i	i	57
O=C(Nc1ccncc1)Nc1ccccn1	i	i	i	i
C=CCn1c(SCC(=O)NC(=O)NCc2ccco2)nc2sc(C)c(C)c2c1=O	i	6.2	i	i
CCNS(=O)(=O)c1ccc(C)c(-n2cnnn2)c1C	i	i	i	i
COc1ccc(CCN2CC(C#N)=C3c4cc(OC)c(OC)cc4CCN3C2)cc1OC	i	i	24	i
COc1ccccc1C1CN(c2ccc(F)cc2F)N=C1c1cccs1 (stereo not given)	i	37	17	i
COc1ccc(C(=O)/C=C/c2cn(CN3CCN(C)CC3)c3ccccc23)cc1	i	i	i	i
O=c1nc2n(c3ccc(Br)cc13)CCS2	i	i	i	i
C=C(C)CSc1nc2ccccc2[nH]1	i	i	nt	nt
CCOC(=O)c1sc2nc(C3CC3)cc(-c3ccc(OC)cc3)c2c1N	i	i	i	i
O=C(NCc1ccco1)c1cc2ccc(O)cc2oc1=O	i	145	82	i
CCC(=O)c1cc2c(C)cc(=O)oc2c(C)c1O	i	i	119	i
Cc1cc(C)cc(NC(=O)CN2CCCN(S(=O)(=O)c3ccc(Br)s3)CC2)c1	i	i	i	i
Cc1noc(C)c1COC(=O)[C@H](C)NS(=O)(=O)c1ccc(Cl)c(Cl)c1	i	14.2	i	i
COc1cc2c(C)nc(C)c(C#N)c2cc1OC	i	i	20.6	i
COc1cc2c(cc1OC)CN(c1ccc([N+](=O)[O-])cc1C#N)CC2	i	i	nt	nt
Cc1cccc(-n2c(=O)c(C#N)cc3c(=O)n4ccccc4nc32)c1	i	23.9	39.3	i
O=C(CC12CC3CC(CC(C3)C1)C2)N/N=C/c1ccncc1	i	i	nt	nt
CCCCCCn1c2c(c(=N)c3c1CCC3)CCC2	i	i	i	i
Cc1ccc(C)c(OCCOCCN2CC(C)OC(C)C2)c1C (stereo not given)	i	i	i	i
SMILES	GALR2 antag	GALR2 agonist	S1P2 ag	S1P2 antag
CC(=O)Oc1cc2oc(=O)cc(C)c2cc1OC(C)=O	i	6.0	i	i
COc1ccc2cc(/C=N/NC(=O)c3ccc(CN(c4cccc(Cl)c4Cl)S(C)(=O)=O)cc3)c(Cl)nc2c1	i	i	nt	nt
COc1cc(/C=N/Nc2nc(Nc3ccccc3)nc(-n3nc(C)cc3C)n2)cc(OC)c1OC	i	8.1	nt	nt
CC(=O)c1ccc(N2CCN(C(C)C(=O)NC3CCCc4ccccc43)CC2)cc1 (stereo not given)	i	i	nt	nt
COc1cc2c(cc1OC)-c1cc(OCc3ccccc3Cl)nc(=O)n1CC2	i	i	29.2	i
CCOC(=O)c1c(C)[nH]c(C2=NNC(=Nc3cccc(Cl)c3)SC2)c1C	i	i	nt	nt
CCn1ccnc1C(O)c1ccccc1OC (stereo not given)	i	i	i	i
COCCNC(=O)CN1CCN(C(c2ccccc2)c2ccccc2)CC1	i	i	55	i
COc1ccc2cc(C(c3nnnn3C3CCCCC3)N3CCCCCC3)c3nnnn3c2c1 (stereo not given)	i	13.1	i	i
Cc1nn(-c2cccc(Cl)c2)c(Cl)c1/C=N/NC(=O)c1cccs1	i	5.0	nt	nt
O=c1cc(N2CCOCC2)cnn1-c1ccccc1	i	i	nt	nt
COc1cccc(C2C3=C(CCCC3=O)Nc3nc(-c4cc(OC)c(OC)c(OC)c4)nn32)c1 (stereo not given)	i	i	17	i
Cc1ccc(-c2nc(N3CCOCC3)sc2C(=O)N2CCCCC2)cc1	i	i	nt	nt
Cc1cccn2c(=O)c3cc(C#N)c(=O)n(-c4c(C)n(C)n(-c5ccccc5)c4=O)c3nc12	i	i	nt	nt
CC(C)(C)c1ccc(CSc2nnc(-c3ccccn3)n2Cc2ccco2)cc1	i	i	31.5	i
CCCN(CCC)C(=O)C[n+]1cccc(/C=N/O)c1	i	i	nt	nt
NC(=O)CCNC(=O)c1ccc(Cl)cc1	i	i	44	i
O=C(NCC(=O)N1CCCC1C(=O)O)OC1CCCCC1 (stereo not given)	i	i	i	i
O=C(CCn1cnc2ccccc2c1=O)Nc1ccc(Cl)c(Cl)c1	i	i	i	i
Cc1c(NC(=O)c2cc(-n3cnnc3)ccc2Cl)cccc1-c1nc2ccccc2o1	i	i	i	56
COc1ccc2c(CSc3nc4nc(C)cc(C)n4n3)cc(=O)oc2c1	i	i	17.2	i
Cc1ccc(C)c(N(CC(=O)N/N=C/c2ccc(-c3ccc([N+](=O)[O-])cc3)o2)S(=O)(=O)c2ccccc2)c1	i	i	i	66.8
Cc1ccc(NC(=O)COC(=O)C(CC(C)C)N2C(=O)C3CC=CCC3C2=O)c(C)c1 (stereo not given)	i	i	nt	nt
CCOC(=O)CCc1nc2ccccc2[nH]c1=O	i	i	i	i
COc1ccc(/C=N/NC(=O)c2nc(-c3ccccc3)cc(-c3ccccc3)n2)cc1	i	i	i	54.1
SMILES	GALR2 antag	GALR2 agonist	S1P2 ag	S1P2 antag
CC(=O)c1cc2c(cc1NC(=O)c1cc(C)nn1-c1ccccc1)OCO2	i	14.8	nt	nt
O=C(CCn1cnc2ccccc2c1=O)Nc1nc(-c2ccc(Br)cc2)cs1	i	7.9	nt	nt
O=C(CCC(=O)OCC(=O)c1ccc(Br)cc1)Nc1ccc(Br)c2cccnc12	i	i	i	i
COc1cc2c(cc1OC)-c1cc(NC3CCCC3)nc(=O)n1CC2	i	i	24.3	i
COc1cc(/C=N/Nc2nc(Nc3ccc(C)cc3)nc(-n3nc(C)cc3C)n2)cc(OC)c1OC	i	i	i	47.2
Cc1ccc(/C(N)=N/OC(=O)c2ccco2)cc1	i	i	i	i
COc1ccc(-n2ccc(-c3nn(-c4cccc(C(F)(F)F)c4)ccc3=O)n2)cc1	i	i	18.1	i
CC(=O)C1=C(O)C(=O)N(CC#N)C1c1cccs1 (stereo not given)	i	i	37	i
COc1ccc(CCc2nc(C)ccc2O)cc1	i	i	i	i
COc1cc2c(cc1OC)-c1cc(OCc3cccnc3)nc(=O)n1CC2	i	i	23	i
N=c1c(S(=O)(=O)c2ccc(Cl)cc2)cc2c(=O)n3ccccc3nc2n1CCN1CCOCC1	i	8.3	nt	nt
Cc1cc(C(=O)CSc2nnnn2C)c(C)n1-c1ccc2c(c1)OCCO2	i	i	i	i
O=C1C2C3C=CC(CO)(O3)C2C(=O)N1c1ccccc1-c1ccccc1 (stereo not given)	76	i	nt	nt
CCOC(=O)Cc1nc2ccccc2[nH]1	i	5.4	i	i
CCC(Sc1nc2c(c(=O)n1CC)SC(C)C2)C(=O)OC (stereo not given)	i	i	i	i
CSc1cc(-c2ccccc2)n(Cc2c(Cl)cccc2Cl)c(=O)c1C#N	i	i	i	i
CCc1ccc(N2C(=O)CC(N3CCC(C(=O)OC)CC3)C2=O)cc1 (stereo not given)	i	i	27	i
